Experimental data reported in the supplement of paper PMC11732987, “Enantioselective OTUD7B fragment discovery through chemoproteomics screening and high-throughput optimisation” (Communications Chemistry, 2025).

Key:
Assay in all cases: log2 ratio of Biotin-Ahx-Ub-VS probe labelling (fragment/DMSO); higher = less target engagement (more negative = stronger competition), active = hit call of the paper (q ≤ 0.05, log2 ratio ≤ -1)
Details in all cases: compound concentration: 200 uM; treatment time: 3 h
USP34 = USP34 (UniProt Q70CQ2)
Summary of the method: (§1)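 HEK293T lysate (495 µg per sample, in Tris/CHAPS/IGEPAL buffer with protease inhibitors) was treated in triplicate with fragment at 200 µM or with DMSO for 3 h. It was then treated with Biotin-Ahx-Ub-VS (0.5 µM final) for 1 h. Labelled DUBs were NeutrAvidin-enriched, digested with LysC and trypsin, and run by diaPASEF LC-MS/MS. Spectronaut label-free quantities were global-median-normalised. Values are average log2 ratios fragment/DMSO by unpaired t-test, using proteins with ≥2 unique peptides.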

USP36 = target: T1, USP36 (UniProt Q9P275)
T1 sequence (whole entry): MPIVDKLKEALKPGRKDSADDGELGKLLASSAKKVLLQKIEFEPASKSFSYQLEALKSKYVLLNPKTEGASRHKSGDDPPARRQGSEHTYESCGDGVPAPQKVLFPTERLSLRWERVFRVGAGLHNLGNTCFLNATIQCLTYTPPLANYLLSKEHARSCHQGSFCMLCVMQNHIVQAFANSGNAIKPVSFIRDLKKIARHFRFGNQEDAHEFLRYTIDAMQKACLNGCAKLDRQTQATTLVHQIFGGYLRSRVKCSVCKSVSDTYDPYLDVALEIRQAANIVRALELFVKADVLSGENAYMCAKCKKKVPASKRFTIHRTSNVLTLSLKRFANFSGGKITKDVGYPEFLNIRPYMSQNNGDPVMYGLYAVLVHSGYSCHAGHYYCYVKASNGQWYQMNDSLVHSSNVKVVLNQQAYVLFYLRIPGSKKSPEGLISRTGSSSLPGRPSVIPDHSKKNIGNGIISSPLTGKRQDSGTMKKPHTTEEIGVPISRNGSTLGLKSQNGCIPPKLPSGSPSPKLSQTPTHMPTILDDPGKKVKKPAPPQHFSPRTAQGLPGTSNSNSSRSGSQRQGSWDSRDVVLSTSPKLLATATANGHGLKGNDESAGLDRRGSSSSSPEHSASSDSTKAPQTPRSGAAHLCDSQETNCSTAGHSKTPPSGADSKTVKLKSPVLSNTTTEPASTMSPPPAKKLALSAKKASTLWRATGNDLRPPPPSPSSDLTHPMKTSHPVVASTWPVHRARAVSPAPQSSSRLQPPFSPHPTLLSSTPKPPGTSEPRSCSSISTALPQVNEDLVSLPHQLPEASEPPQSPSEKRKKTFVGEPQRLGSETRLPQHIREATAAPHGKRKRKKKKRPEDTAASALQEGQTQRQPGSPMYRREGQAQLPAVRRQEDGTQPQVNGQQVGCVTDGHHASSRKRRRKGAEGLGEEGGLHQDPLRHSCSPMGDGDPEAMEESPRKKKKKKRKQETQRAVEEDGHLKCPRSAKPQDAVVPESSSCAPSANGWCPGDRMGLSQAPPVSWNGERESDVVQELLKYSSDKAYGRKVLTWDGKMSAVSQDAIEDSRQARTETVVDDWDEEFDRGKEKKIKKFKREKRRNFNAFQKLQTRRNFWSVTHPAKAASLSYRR
Summary of the method: as §1

USP38 = target: T2, USP38 (UniProt Q8NB14)
T2 sequence (whole entry): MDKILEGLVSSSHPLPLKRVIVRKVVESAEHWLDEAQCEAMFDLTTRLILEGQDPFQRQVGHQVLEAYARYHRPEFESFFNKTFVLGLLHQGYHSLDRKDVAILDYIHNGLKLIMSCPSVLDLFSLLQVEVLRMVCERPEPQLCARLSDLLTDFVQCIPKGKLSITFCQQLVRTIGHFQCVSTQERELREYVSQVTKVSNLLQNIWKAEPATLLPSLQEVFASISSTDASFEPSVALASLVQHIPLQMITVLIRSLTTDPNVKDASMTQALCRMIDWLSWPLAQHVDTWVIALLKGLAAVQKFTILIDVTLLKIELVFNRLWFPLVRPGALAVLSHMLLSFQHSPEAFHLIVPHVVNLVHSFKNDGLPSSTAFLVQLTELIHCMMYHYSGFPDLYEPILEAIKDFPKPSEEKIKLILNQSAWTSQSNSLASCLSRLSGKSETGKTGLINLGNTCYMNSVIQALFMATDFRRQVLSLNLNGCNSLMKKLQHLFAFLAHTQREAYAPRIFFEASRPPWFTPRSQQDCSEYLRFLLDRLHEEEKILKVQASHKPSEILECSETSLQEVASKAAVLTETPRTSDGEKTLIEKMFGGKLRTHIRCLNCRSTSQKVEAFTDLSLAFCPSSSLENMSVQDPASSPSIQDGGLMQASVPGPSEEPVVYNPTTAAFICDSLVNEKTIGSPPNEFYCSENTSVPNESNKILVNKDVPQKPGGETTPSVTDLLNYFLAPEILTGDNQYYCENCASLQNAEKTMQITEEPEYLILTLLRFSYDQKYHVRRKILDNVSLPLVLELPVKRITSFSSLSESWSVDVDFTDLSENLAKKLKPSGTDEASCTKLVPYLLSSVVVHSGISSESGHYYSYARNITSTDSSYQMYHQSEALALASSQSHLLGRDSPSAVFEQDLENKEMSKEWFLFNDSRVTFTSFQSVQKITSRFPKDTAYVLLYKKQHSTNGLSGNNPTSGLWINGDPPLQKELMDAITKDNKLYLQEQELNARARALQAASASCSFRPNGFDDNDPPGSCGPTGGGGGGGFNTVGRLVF
Summary of the method: as §1

USP39 = target: T3, USP39 (UniProt Q53GS9)
T3 sequence (whole entry): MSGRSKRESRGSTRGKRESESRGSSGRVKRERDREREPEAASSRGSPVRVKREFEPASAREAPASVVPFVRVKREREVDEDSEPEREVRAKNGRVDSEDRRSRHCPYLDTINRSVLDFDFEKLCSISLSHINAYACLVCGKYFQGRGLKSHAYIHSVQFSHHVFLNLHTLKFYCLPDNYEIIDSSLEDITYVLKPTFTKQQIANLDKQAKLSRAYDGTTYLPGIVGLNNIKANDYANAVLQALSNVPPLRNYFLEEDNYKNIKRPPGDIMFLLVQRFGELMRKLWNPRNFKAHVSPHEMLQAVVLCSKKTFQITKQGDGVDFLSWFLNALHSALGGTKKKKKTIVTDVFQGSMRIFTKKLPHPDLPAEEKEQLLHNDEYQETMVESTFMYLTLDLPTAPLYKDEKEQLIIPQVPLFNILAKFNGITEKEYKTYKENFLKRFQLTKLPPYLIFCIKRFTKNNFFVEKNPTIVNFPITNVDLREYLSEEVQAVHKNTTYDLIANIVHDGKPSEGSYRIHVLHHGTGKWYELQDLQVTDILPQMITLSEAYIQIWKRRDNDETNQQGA
Summary of the method: as §1

USP4 = target: T4, USP4 (UniProt Q13107)
T4 sequence (whole entry): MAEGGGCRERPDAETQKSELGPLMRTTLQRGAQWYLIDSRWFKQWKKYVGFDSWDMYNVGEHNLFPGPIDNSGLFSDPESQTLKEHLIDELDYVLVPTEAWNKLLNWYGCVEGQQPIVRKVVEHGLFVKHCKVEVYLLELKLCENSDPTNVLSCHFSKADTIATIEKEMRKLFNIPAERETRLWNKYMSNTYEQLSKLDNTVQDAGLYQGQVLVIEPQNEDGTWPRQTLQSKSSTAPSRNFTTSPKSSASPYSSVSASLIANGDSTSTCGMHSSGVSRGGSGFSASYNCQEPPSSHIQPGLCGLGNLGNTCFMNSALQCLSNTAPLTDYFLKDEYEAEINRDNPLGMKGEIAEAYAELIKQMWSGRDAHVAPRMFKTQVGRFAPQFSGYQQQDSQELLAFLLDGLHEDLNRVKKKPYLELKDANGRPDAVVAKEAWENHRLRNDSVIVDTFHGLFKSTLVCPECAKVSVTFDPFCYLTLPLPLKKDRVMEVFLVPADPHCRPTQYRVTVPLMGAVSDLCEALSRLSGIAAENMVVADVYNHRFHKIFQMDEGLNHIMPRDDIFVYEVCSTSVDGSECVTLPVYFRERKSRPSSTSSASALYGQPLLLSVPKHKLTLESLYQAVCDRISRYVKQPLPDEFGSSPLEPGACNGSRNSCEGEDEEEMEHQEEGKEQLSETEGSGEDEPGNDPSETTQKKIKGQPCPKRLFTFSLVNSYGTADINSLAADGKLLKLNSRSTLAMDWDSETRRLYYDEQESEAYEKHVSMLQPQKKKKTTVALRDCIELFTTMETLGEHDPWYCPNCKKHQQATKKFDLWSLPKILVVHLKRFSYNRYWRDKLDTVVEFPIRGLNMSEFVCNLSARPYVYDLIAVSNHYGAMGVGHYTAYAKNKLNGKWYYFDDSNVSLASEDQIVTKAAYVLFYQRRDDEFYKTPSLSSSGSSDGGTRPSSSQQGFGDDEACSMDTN
Summary of the method: as §1

Measured: log2 ratio of Biotin-Ahx-Ub-VS probe labelling

Chain of USP34 (Q70CQ2 whole entry, the tested form may be a part): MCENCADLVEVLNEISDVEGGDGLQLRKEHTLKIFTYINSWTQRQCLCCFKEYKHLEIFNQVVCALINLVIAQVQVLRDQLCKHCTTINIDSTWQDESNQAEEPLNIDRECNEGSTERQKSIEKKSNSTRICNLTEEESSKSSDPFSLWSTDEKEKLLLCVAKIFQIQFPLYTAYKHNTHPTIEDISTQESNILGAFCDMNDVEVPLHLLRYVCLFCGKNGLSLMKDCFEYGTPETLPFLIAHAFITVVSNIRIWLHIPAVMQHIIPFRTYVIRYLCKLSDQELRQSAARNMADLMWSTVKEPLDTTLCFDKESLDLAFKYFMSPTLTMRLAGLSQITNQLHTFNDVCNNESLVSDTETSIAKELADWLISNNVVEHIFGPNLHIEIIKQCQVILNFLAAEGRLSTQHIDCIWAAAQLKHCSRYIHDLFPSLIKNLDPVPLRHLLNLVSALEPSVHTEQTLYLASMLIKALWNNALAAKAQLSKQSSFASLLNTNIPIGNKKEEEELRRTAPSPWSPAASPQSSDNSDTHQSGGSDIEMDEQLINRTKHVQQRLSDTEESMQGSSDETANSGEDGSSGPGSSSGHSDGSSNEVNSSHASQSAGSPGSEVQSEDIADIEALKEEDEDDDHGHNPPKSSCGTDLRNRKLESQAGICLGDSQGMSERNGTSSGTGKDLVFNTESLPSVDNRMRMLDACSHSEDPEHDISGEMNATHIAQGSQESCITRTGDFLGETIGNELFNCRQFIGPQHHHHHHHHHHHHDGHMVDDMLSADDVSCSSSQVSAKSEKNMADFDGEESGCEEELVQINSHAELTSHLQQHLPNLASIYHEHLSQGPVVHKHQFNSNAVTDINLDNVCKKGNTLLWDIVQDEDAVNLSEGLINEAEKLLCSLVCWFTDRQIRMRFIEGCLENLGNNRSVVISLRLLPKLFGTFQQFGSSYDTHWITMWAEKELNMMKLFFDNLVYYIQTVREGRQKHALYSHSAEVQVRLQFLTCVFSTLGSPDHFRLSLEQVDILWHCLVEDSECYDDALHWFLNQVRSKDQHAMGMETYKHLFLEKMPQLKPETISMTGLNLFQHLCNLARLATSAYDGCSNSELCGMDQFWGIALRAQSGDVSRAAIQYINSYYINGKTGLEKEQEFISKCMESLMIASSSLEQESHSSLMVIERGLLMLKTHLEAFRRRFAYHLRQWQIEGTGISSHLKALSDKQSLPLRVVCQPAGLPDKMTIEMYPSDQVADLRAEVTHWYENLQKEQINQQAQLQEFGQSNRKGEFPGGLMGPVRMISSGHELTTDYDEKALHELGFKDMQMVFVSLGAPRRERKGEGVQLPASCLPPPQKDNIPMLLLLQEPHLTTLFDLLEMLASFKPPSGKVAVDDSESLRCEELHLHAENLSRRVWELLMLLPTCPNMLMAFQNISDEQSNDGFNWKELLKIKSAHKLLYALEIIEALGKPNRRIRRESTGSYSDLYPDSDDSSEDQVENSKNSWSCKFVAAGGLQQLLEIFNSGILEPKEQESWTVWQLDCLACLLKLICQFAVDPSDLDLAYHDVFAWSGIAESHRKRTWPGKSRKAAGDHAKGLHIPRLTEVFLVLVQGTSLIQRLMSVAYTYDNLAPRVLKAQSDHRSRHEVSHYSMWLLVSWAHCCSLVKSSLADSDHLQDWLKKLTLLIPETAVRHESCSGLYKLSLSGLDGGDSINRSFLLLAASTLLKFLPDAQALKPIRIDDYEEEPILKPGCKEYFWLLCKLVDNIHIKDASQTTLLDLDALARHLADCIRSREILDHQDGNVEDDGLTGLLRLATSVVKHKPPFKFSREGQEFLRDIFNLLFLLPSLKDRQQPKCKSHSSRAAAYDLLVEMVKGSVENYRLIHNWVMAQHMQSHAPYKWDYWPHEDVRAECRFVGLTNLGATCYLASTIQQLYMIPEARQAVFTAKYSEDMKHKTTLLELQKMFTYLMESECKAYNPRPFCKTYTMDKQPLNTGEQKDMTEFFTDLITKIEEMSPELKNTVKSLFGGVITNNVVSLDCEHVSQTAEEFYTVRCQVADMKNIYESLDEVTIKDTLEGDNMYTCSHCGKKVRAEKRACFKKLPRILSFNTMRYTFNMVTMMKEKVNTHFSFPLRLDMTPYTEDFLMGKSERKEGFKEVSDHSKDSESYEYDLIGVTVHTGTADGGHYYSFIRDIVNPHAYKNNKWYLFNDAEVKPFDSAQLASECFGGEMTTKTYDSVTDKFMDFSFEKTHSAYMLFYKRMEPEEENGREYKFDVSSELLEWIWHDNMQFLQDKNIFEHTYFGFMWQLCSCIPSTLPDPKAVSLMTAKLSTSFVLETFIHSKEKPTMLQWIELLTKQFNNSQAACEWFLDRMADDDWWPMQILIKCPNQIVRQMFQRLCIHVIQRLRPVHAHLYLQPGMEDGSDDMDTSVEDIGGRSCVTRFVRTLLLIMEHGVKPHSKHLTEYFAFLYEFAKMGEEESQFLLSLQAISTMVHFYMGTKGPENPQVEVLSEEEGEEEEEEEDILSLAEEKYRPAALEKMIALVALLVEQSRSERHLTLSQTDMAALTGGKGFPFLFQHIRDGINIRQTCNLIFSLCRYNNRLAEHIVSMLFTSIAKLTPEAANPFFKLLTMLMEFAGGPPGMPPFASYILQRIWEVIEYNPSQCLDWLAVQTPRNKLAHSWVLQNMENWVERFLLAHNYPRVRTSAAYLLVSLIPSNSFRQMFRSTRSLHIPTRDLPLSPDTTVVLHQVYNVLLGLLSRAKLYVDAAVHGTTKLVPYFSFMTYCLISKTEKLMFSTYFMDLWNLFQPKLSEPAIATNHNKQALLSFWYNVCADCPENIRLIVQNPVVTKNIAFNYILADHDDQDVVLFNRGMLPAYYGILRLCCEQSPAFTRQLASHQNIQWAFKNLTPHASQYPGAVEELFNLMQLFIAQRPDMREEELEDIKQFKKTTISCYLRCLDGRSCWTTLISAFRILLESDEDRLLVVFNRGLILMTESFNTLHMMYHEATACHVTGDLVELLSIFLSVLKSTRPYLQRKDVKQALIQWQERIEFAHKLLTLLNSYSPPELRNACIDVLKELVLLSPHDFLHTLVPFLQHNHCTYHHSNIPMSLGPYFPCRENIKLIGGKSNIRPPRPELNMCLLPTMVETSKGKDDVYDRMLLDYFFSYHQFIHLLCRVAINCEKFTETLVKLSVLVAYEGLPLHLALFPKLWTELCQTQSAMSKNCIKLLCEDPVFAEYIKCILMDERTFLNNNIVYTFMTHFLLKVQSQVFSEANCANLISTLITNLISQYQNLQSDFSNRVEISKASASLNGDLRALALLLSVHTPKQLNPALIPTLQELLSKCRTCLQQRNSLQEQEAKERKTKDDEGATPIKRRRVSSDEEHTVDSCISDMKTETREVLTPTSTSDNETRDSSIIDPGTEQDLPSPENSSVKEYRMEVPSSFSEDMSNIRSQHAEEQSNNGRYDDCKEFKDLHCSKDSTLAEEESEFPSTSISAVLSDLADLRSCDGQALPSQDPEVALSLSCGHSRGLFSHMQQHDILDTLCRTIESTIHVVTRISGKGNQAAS

O=C(O)C1Cc2ccccc2CN1C(=O)CCl (stereo not given)
inactive: USP34 -0.101 | USP36 -0.224 | USP38 -0.252 | USP39 -0.281 | USP4 -0.207
